HDAC3 inh: human HDAC3 inhibition; 320,000 compounds, 0.15% hits; inhibition, % at 8.3 µM; recombinant HDAC3, fluorogenic peptide/trypsin coupled, fluorescence; AID 2718; O15379; in the data active = inhibition above about 26%, passing the limit was not always enough; inconclusive = no clear call, values can overlap the other calls
GRK2 inh: blocks RNA aptamer binding to human GRK2; AID 488847; inhibition of aptamer binding, % at 10 µM; bead flow cytometry, FAM-aptamer displacement from GRK2; P25098; 330,000 compounds, 0.59% hits;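 active = inhibition of aptamer binding above 40%, roughly 3 SD of noise, on plates passing a quality check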;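 also: median bead fluorescence of bound FAM aptamer so fluorescent compounds give negative values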
Target sequence (P25098 whole entry, looked up): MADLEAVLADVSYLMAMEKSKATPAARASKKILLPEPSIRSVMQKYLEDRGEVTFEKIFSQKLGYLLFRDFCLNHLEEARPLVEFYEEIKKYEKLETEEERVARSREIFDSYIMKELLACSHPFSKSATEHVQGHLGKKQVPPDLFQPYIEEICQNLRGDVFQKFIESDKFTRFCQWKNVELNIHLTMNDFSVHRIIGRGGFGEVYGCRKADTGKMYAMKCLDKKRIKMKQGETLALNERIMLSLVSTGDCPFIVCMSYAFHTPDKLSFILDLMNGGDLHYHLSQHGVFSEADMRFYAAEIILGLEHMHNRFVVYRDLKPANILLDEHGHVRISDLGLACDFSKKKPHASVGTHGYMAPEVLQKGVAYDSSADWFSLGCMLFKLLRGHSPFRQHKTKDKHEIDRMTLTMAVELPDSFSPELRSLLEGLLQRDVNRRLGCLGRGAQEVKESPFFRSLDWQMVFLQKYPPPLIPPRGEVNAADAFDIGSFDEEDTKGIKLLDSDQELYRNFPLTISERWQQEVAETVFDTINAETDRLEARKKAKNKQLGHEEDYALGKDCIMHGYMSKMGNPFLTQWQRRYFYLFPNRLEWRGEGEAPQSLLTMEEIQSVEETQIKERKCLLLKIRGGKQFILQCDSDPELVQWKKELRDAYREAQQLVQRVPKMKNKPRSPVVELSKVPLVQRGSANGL
Cardio protect: protects H9c2 cardiomyocytes from peroxide injury. protection from H2O2 cell death, % at 20 µM. H2O2 injury protection, ATPLite, 2 h. 360,000 compounds, 0.63% hits. AID 588492;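 active = compounds giving at least 50% protection of heart cells from peroxide-induced death in the single-dose screen, raw or plate-pattern-corrected value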
Neddyl block: blocks human cullin neddylation; 360,000 compounds, 0.58% hits; TR-FRET cullin neddylation, biochemical; P61081+Q13564; inhibition, % at 25 µM; in the data active = inhibition above about 36%
Hits are given with their value; i = inactive; ? = inconclusive; nt = no result given. Most compounds without a hit are left out; they make up all but 1.8% or so of the library.

SMILES	HDAC3 inh	GRK2 inh	Cardio protect	Neddyl block
COC(=O)c1cc2ccccn2c2c(C(=O)OC)c(C(=O)OC)cc1-2	i	i	79	i
COc1ccc(C(=O)Nc2cccc(/C(C)=N/NC(=O)c3ccc([N+](=O)[O-])c(C)c3)c2)cc1OC	i	i	95	i
COc1ccc(C(=S)N2CCN(c3ccccc3Cl)CC2)cc1OC	i	i	i	i
CCn1c(O)c(/C=N/N=C/c2ccccc2)c2ccc(C3=NNC(=O)CC3)cc21	?	i	76	i
CCN(CC(=O)Nc1c(F)cccc1F)C(=O)Cc1csc(-c2ccc(OC)c(OC)c2)n1	i	i	i	i
COC(=O)C1CCCCN1C(=O)c1cc(COc2cccc3cnccc23)on1 (stereo not drawn)	i	i	i	47
O=C(OCc1cc(=O)n2ccsc2n1)c1ccc(O)cc1O	i	i	64	i
Cc1ccc(S(=O)(=O)N2CCCCC2)cc1NC(=O)C1CCCO1 (stereo not drawn)	i	i	i	i
C=CCOc1cccc(/C=N/NC(=O)CC(=O)NC2CCCCC2)c1	i	i	i	i
Cc1ccc(NC(=O)COC(=O)C2(c3ccc(Cl)cc3)CCCC2)cc1	i	i	i	i
Cc1ccc2nc(SCc3nc4ccccc4c(=O)[nH]3)[nH]c2c1	i	i	58	i
O=C(c1ccccn1)N(c1ccccc1)C1(C(=O)NC2CCCCC2)CCCCC1	i	i	i	i
Cc1cc(NC(=O)C2CCCCC2)nc2c1c(=O)oc1ccccc12	i	i	101.0	i
COc1ccc(C(=O)n2cc(C(=O)c3cc(C)ccc3O)cn2)cc1	37	i	i	i
C/C(=N\Nc1ccc([N+](=O)[O-])cc1[N+](=O)[O-])c1cccnc1	i	i	i	i
Cc1ccc(OCC(=O)N(C)CC(=O)NCc2ccco2)c(Br)c1	nt	nt	i	i
O=C(c1cc(C2CC2)nn1-c1ccccc1)N1CCN(S(=O)(=O)c2cccc(F)c2)CC1	i	i	i	i
CCOC(=O)c1c(NC(=O)COC(=O)CC(NC(C)=O)c2ccccc2)sc(C(=O)NC)c1C (stereo not drawn)	i	i	i	i
COc1ccc(/C(C)=N/OC/C(O)=C(\C#N)c2nc3ccccc3[nH]2)cc1	i	i	i	i
CCCn1c(=O)[nH]c(=O)c2c1nc(-c1ccccc1OC(F)F)n2CCOC	i	i	i	i
Cc1ccc(C)c(N=Cc2cc3c(cc2[N+](=O)[O-])OCO3)c1	i	i	63	i
CC(C)OC(=O)CSc1nnc(-c2ccncc2)n1N	i	i	i	i
Cc1cc(C(=O)N/N=C/c2cc(Br)ccc2OC(=O)c2ccccc2Cl)n[nH]1	i	i	51	i
C/C(=N\NC(=O)c1cc(-c2ccc(C)s2)[nH]n1)c1ccncc1	i	i	i	i
N#CC12COC3(CCCCC3C1(C#N)C#N)OC2=N (stereo not drawn)	i	i	i	45
SMILES	HDAC3 inh	GRK2 inh	Cardio protect	Neddyl block
CNS(=O)(=O)c1cccc(C(=O)OCC(=O)c2ccc3[nH]c(=O)[nH]c3c2)c1	i	i	i	i
CC1Sc2ccc(S(=O)(=O)N(C)Cc3ccccc3)cc2NC1=O (stereo not drawn)	i	i	i	i
O=C(Cn1cnc2cc([N+](=O)[O-])ccc2c1=O)Nc1cccc(S(=O)(=O)N2CCCCC2)c1	nt	nt	i	i
NCCSc1c(-c2ccccc2)[nH]c2ccccc12	i	i	i	nt
NC(=O)C1CCN(C(=O)c2ccc3nc(-c4ccccc4)c(-c4ccccc4)nc3c2)CC1	i	i	i	56
CN(C)C(=O)/C=C\c1cn(-c2ccccc2)nc1-c1ccc2c(c1)OCCO2	i	i	51.7	i
COc1ccc(CNc2nn3c(-c4cccc(C(=O)N(C)C)c4)cnc3s2)cc1	nt	nt	76	i
O=C(NCCc1ccccc1F)C1C(=O)Nc2ccccc2C(=O)N1C1CCCCC1 (stereo not drawn)	nt	nt	nt	i
O=C(NNC(=O)c1ncc(Cl)c(Cl)c1Cl)c1ccc(F)cc1	i	i	78	i
CN(CC(=O)Nc1cccc(F)c1)C(=O)c1ccc(C2SCCS2)cc1	59	i	i	i
CCc1ccccc1N1CSC2=C(C#N)C(c3cc(OC)c(OC)cc3OC)CC(=O)N2C1 (stereo not drawn)	i	i	i	i
CCOC(=O)C(Oc1ccc2c(-c3ccccc3)cc(=O)oc2c1)c1ccccc1 (stereo not drawn)	i	i	i	i
COc1cccc(/C=N/NC(=O)CNC(=O)c2ccncc2)c1O	i	i	60	i
Cc1c(O)c(CN2CCCCC2)cc2c3c(c(=O)oc12)CCC3	i	i	i	i
COc1ccc(Br)cc1C1CC(=O)N2CN(Cc3ccccc3)CSC2=C1C#N (stereo not drawn)	32.1	i	i	i
CC1(C)Oc2ccc3ccc(=O)oc3c2CC1O (stereo not drawn)	i	i	i	55.3
N#CC1=C(N)Oc2c(O)cc3ccccc3c2C1c1ccsc1 (stereo not drawn)	i	i	58	i
Nc1nc(N)nc(-c2cc(C(F)(F)F)ccc2Cl)n1	28	i	i	i
O=C(c1coc(=O)c(Br)c1)N1CCCc2ccccc21	i	i	i	38.3
COc1ccc(C(Nc2cc(C)ccn2)c2ccc3ccc(C)nc3c2O)cc1 (stereo not drawn)	i	i	62.0	i
CCOC(=O)C1=C(C)NC(SCC(=O)Nc2nc(C)cs2)=C(C#N)C1c1cccs1 (stereo not drawn)	i	51	nt	nt
CC(=O)c1ccc(/C=C/c2nc3ccccc3n2C)o1	i	i	i	nt
O=C(CCCn1c(SCC(=O)c2ccc(O)c(O)c2)nc2ccccc2c1=O)NCC1CCCO1 (stereo not drawn)	i	i	53	i
COc1ccccc1NC(=O)C(C)OC(=O)CC1CCCCC1 (stereo not drawn)	i	i	i	i
COc1ccc(C(=O)O/N=C2\CCS(=O)(=O)c3sccc32)cc1	52.1	i	i	i
SMILES	HDAC3 inh	GRK2 inh	Cardio protect	Neddyl block
O=c1c2ccccc2nc(-c2ccc(Cl)c(Cl)c2)n1O	i	i	63	i
COc1ccccc1NS(=O)(=O)c1cc(NC(=O)Nc2ccc(Cl)cc2Cl)ccc1N1CCCCC1	i	i	i	i
O=C(N/N=C/c1cc([N+](=O)[O-])ccc1O)c1cccc(N2CCCC2=O)c1	i	i	i	i
Cc1csc2nc(COC(=O)c3ccc(Cl)c([N+](=O)[O-])c3)cc(=O)n12	i	i	82	i
COc1ccc(-c2nnc3ccc(SCC(=O)Nc4nc5ccccc5s4)nn23)cc1OC	i	i	50	i
O=C(Oc1ccc2c(-c3ccccc3)cc(=O)oc2c1)c1cccs1	i	i	i	i
Oc1cc2c(c(Cl)c1O)CCNCC2c1ccccc1 (stereo not drawn)	i	i	68	i
O=C(NCCc1ccccc1)C1=CCN(S(=O)(=O)c2ccccc2)CC1	i	i	i	i
Cc1cc(C(=O)COc2ccccc2C(N)=O)c(C)n1C1CC1	i	i	i	i
CN(C)c1oc(-c2ccccc2)nc1C#N	i	i	i	nt
COc1cc(NC(=S)N2CCCCC2C)cc(OC)c1OC (stereo not drawn)	i	i	i	i
O=C(O)c1ccccc1NC(c1ccccc1)c1ccc2cccnc2c1O (stereo not drawn)	nt	nt	58.9	nt
CCOc1ccc(C(=O)Nc2cccc(C(=O)O)c2)cc1Cl	i	i	i	i
Cc1ccc(Nc2nnc(SCC(=O)c3c(N)n(C4CC4)c(=O)[nH]c3=O)s2)cc1C	i	i	i	i
